This is an account of results in PubChem BioAssay (NCI).

Common to all, as to assay: NCI-60 one-dose screen, 48 h (100 = growth as untreated, 0 = no growth, -100 = all killed)
What all share (conditions): 10 µM

Test [1] deals with NCI-H23 lung.
Test [2] relates to NCI-H226 lung.
The test system of test [3] is NCI-H322M lung.
Test [4] relates to HOP-62 NSCLC.
For test [5], the system named is NCI-H460 lung.
Test [6] relates to NCI-H522 lung.
In test [7] the test system is A549/ATCC NSCLC.
Test [8] relates to 786-0 renal.
Test [9] relates to COLO 205 colon.
Test [10] concerns DU-145 prostate.

Compounds without any hit were thinned out: in the full panel of roughly 83,000, 20% have a hit.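 Step 1: grow cells in 96-well plates. Step 2: add test compound at a single concentration. Step 3: incubate 48 h. Step 4: record percent growth.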 Unmarked numbers belong to inactive results. Activity calls are given as the source filed them. The calls were made as follows: active = growth percent below 10; inactive = the rest.

Turning to `CCCCN(CCCC)CCCCCCCCC(O)c1cc2ccccc2c2ccccc12` (stereo not given), the growth in test [1] is 40.8%; in [2] it was 80.2%; in test [3], 84.5%; in test [4] it was 76.7%; in test [5], 54.2%; in test [6], 39.1%. Besides, the growth in test [7] was 56.8%; in test [8], 67.3%; in test [9] it was 44.1%; in test [10] it was 69.7%.
Regarding `Oc1[nH]c2ccc(Cl)cc2c1/C=c1/ccc2c(c1)N=C(c1cccs1)N=2`, the growth was 64.4% in test [1]; 85% in [2]; 78.4% in test [3]; 83.1% in test [4]; 66.1% in test [5]; 53.3% in test [6]. The growth in test [7] was 63.5%; in test [8], 66.7%; in test [9] it was 73%; in test [10], 58.7%.
As for `O=c1c2ccccc2nc(SCCN2CCCCC2)n1CCc1ccccc1`, the growth in test [1] was 77.5%; in test [2], 101%; in [3], 97.6%; in test [4], 89%; in [5], 105%; in [6], 89.2%. Further, the growth in [7] is 87.9%; in test [8], 86.7%; in test [9] it was 74.7%; in test [10] it was 101%.
As to `COc1ccc(-c2nn(-c3cccc(NC(=O)c4cc(C(F)(F)F)cc(C(F)(F)F)c4)c3)cc2-c2ccncc2)cc1Cl`, the growth is 81.1% in test [1]; 78.3% in test [2]; 73.1% in test [3]; 88.1% in test [4]; 62.3% in test [5]; 14.8% in [6]. Further, the growth was 53.1% in test [7], 81.2% in [8], 90.7% in test [9] and 83.7% in [10].
For `Nc1cc2c(cc1Cl)-c1ccc([N+](=O)[O-])cc1/C2=N\O`, the growth in test [1] was 83.4%; in test [2] it was 93.3%; in test [3] it was 50.1%; in [4], 111%; in test [5], 48.8%; in test [6] it was 69.8%. Moreover, the growth in test [7] was 59.2%; in test [8] it was 90.8%; in test [9], 109%; in [10], 63%.
Turning to `O=C1/C(=C\c2cn(C(=O)c3ccc(Cl)cc3)c3ccccc23)c2ccccc2N1C(=O)c1ccc(Cl)cc1`, the growth is 83.2% in test [1]; 89.4% in [2]; 98.6% in test [3]; 61.4% in test [4]; 86% in test [5]; 6.02% (active) in [6]. Also, the growth was 63.3% in [7], 93.7% in test [8], 105% in [9] and 85.1% in [10].
As to `COc1ccc(/C=C/C(C)=N/OCC(=O)O)cc1`, the growth in [1] is 103%; in [2], 99.6%; in test [3], 106%; in [4] it was 105%; in [5], 108%; in test [6], 92.8%. For the same molecule, the growth in test [7] is 102%; in test [8], 98.1%; in test [9] it was 98.9%; in test [10] it was 104%.
`Nc1c(C(=O)Nc2cccc(Br)c2)sc2nc3c(cc12)C(O)CCC3` (stereo not given): the growth is 34.9% in test [1]; 68.6% in test [2]; 48.8% in test [3]; 38.1% in test [4]; 11.3% in test [5]; -4.01% (active) in test [6]. Moreover, the growth in test [7] was 30.1%; in test [8], 45.1%; in [9] it was -1.49% (active); in [10], -0.178% (active).
On to `Nc1ccc2cc(S(=O)(=O)O)cc(O)c2c1N=Nc1ccc(F)cc1`, for which the growth is 94.6% in test [1]; 107% in [2]; 104% in [3]; 109% in test [4]; 115% in [5]; 100% in [6]. The growth was 109% in test [7], 100% in test [8], 111% in [9] and 118% in test [10].
Regarding `Cc1cc(N(CCCNc2ccnc3cc(Cl)ccc23)Cc2ccc3c(c2)OCO3)nc(N2CCCCC2)n1`, the growth in test [1] is 6.38% (active); in test [2] it was 38.1%; in test [3] it was -5.02% (active); in [4], -45.1% (active); in test [5], -30.8% (active); in test [6] it was -43.9% (active). The growth in test [7] is -32.8% (active); in test [8], -91.5% (active); in [9], -78.7% (active); in test [10] it was 11.1%.
`O=C(NN1C(=O)CSC1c1ccc(Cl)cc1)c1cccnc1` (stereo not given): the growth in [1] was 86.8%; in test [2], 249%; in [3], 98.9%; in test [4], 93.7%; in [5], 103%; in test [6], 87.1%. Also, the growth in test [7] is 113%; in test [8] it was 92%; in [9], 110%; in test [10], 52.2%.
Consider `CN1CCC2(CC1)NC(=O)c1c(c3ccc(Cl)c(Cl)c3n1C)C2C#N` (stereo not given), for which the growth in [1] is 76.6%; in [2] it was 53.8%; in test [3], 85.6%; in [4], 58%; in [5], 49%; in test [6] it was 76.3%. Further, the growth in test [7] was 63.7%; in [8], 68.7%; in test [9], 58%; in test [10], 92.4%.
For the molecule `CCC(=O)N1C/C(=C/c2ccc(OC)cc2)C(=O)/C(=C/c2ccc(OC)cc2)C1`, the growth was 63.9% in test [1]; 29.5% in [2]; 111% in test [3]; 20.5% in [4]; 61.4% in test [5]; 20.6% in test [6]. For the same molecule, the growth in [7] is 32%; in test [8], 4.83% (active); in test [9], 27.2%; in [10] it was 18.7%.
